Consider 40 compounds from PubChem BioAssay (Tox21).

Inconclusive results are not listed. The source made the active and inactive calls. Calls follow the shape of the full dose curve.
% is scaled to controls: 0 for no effect and ±100 for the full control effect.

This experiment in a line: qHTS assay to identify small molecule agonists of the NFkB signaling pathway - cell viability counter screen (AID 1159515). Also: nearly all actives have a fitted effect of over 55% in size. The following applies: NFkB-bla ME-180 viability, CellTiter-Glo luminescence, 5 h; series mostly up to 61 µM. The text has this:
National Center for Advancing Translational Sciences [NCATS]
NIH Chemical Genomics Center [NCGC]
U.S. Environmental Protection Agency [EPA]
National Institutes of Environmental Health Sciences [NIEHS]
National Toxicology Program [NTP]
U.S. Food and Drug Administration [FDA]
Transcription factors and their stimulated target gene expression play pivotal roles across many cellular processes including responses to environmental stimuli. Proper regulation of associated pathways is critical to maintain cell health and function. Constitutive activation of transcription factor pathways has been implicated in tumors as it may block cellular functions such as apoptosis and lead to invasion and metastasis. One important transcription factor that stimulates gene expression in response to cytokines, UV radiation, and other stimuli is nuclear factor-kappa B (NFkB). To measure activation of the NFkB pathway, the CellSensor NFkB-bla ME-180 cell line (Life Technologies, Carlsbad, CA) that stably expresses beta-lactamase reporter gene under the regulation of a NF-kB response element was used. This assay allows measurement of the NFkB pathway activity induced by compounds in a ME-180 cell line. This system quantitates NF-kB activity using a FRET-based assay system where beta-lactamase expression disrupts FRET, allowing for fluorescent measurement of activity. This cell line has been used to screen the Tox21 10K compound library and to identify compounds that induce the NFkB pathway activity. The cytotoxicity of the Tox21 compound library against the NFkB-bla ME-180 cell line was tested in parallel by measuring cell viability using the CellTiter-Glo assay in the same wells.
Tox21 Assay Protocol Summary:
NFkB-bla ME-180 cells were dispensed at 2,000 cells/6 uL of assay medium per well into black wall/clear-bottom 1536-well plates using a Multidrop Combi (ThermoFisher Scientific, Waltham, MA) dispenser. After the assay plates were incubated at 37 C and 5% CO2 for an overnight, 23 nL of compounds dissolved in DMSO, positive controls or DMSO only was transferred to the assay plate by a Pintool station (Kalypsys, San Diego, CA). The assay plates were incubated at 37 C and 5% CO2 for 5 hr. One uL of LiveBLAzer B/G FRET substrate (Life Technologies) was added using a Flying Reagent Dispenser (Aurora Discovery, San Diego, CA) and the plates were incubated at room temperature for 1.5 hr. Fluorescence intensity (405 nm excitation, 460 nm and 530 nm emissions) was measured using an Envision plate reader (PerkinElmer, Shelton, CT). For cytotoxicity, 3 ul/well of CellTiter-Glo reagent was added into the assay plates using an FRD. After 30 min incubation at room temperature, the luminescence intensity was measured using a ViewLux plate reader (PerkinElmer).
(qHTS replaces the single test concentration by a dilution series.)
As for `CC1CC(=O)CC(C)(C)C1` (stereo not given), the compound was called inactive. Same read-out and setting: with `C/C=C(\C)C(C)=O` the entry was “inactive”; with `CCCCOCCOC(=O)COc1ccc(Cl)cc1Cl`, “inactive”; with `O=C(O)CONC(=O)c1ccccc1`, “inactive”. On the same count and under the same terms, to `CCN(CC)CCN` belongs “inactive”; to `CCC(C)OC(C)CC` (stereo not given), “inactive”; to `CC1(C)[C@H]2CC[C@](C)(C2)[C@H]1O`, “inactive”.

As for `N#Cc1ccccc1O`, the compound was classed as inactive. The same measure, in the same setting: to `C/C=C(\C)C(=O)OCCc1ccccc1` belongs “inactive”; to `CN(C)CCN(C)CCO`, “inactive”. Take `CCCCCCCCCCCCCCC(=O)NC(CO)CCCCCCCCCCCCCC` (stereo not given): the compound was called inactive. Still for that read-out and setting: to `Cc1ccc(C(=O)O)cc1[N+](=O)[O-]` belongs “inactive”; to `C[C@]12CCC(=O)C=C1CC[C@H]1[C@@H]3CC[C@](O)(C(=O)CO)[C@@]3(C)C[C@H](O)[C@@]12F`, “inactive”; to `CC1=C(C(=O)O)N2C(=O)[C@@H](NC(=O)[C@H](N)C3=CCC=CC3)[C@H]2SC1`, “inactive”. On the same count and under the same terms, with `O=C(O)CNC(=O)CNC(=O)CNC(=O)CSC(=O)c1ccccc1` the entry was “inactive”; with `CCC[C@@H]1C[C@@H](C(=O)N[C@@H]([C@H]2O[C@H](SC)[C@H](O)[C@@H](O)[C@H]2O)[C@@H](C)O)N(C)C1`, “inactive”. Consider `Cc1ccc2c(c1)C(=O)c1ccccc1C2=O`, for which the call was inactive. Turning to `CC1=C(C(=O)O)N2C(=O)[C@@H](NC(=O)[C@H](N)c3ccccc3)[C@H]2SC1`, the call was inactive. Same read-out and setting: with `Cc1c(NC(=O)c2cccnc2)c(=O)n(-c2ccccc2)n1C` the entry was “inactive”. Consider `O=S(=O)(O)c1ccc2c(N=Nc3ccc(S(=O)(=O)O)c4ccccc34)c(O)c(S(=O)(=O)O)cc2c1`, for which the activity, negative = cytotoxic is 6.88% [at 6.95 µM] (inactive).

In the case of `NCc1ccc(S(N)(=O)=O)cc1`, the compound was classed as inactive. Turning to `CCC(C)C(C)=O` (stereo not given), the call was inactive. Same read-out and setting: with `CO[C@@]1(NC(=O)Cc2cccs2)C(=O)N2C(C(=O)O)=C(COC(N)=O)CS[C@@H]21` the entry was “inactive”; with `CC/C=C\CCOC(=O)c1ccccc1O`, “inactive”; with `O=C1CCC(=O)N1Cl`, “inactive”. Still for that read-out and setting: with `ONc1ccccc1` the entry was “inactive”; with `CC(C)OC(=O)OCOP(=O)(CO[C@H](C)Cn1cnc2c(N)ncnc21)OCOC(=O)OC(C)C`, “inactive”. The same measure, in the same setting: to `CN(C)CC/C=C1/c2ccccc2COc2ccc(CC(=O)O)cc21` belongs “inactive”.

Regarding `O=C(NCN1CCOCC1)c1cnccn1`, the call was inactive.

`CCCC(CC)c1ccccc1` (stereo not given): the compound was classed as inactive.

`O=C[O][Al]([O]C=O)[O]C=O`: the outcome was inactive. Same read-out and setting: with `COc1cc2c(cc1OC)CN(C(=O)[C@H](C)N[C@@H](CCc1ccccc1)C(=O)O)[C@H](C(=O)O)C2` the entry was “inactive”; with `[O-][n+]1cccc(/C(Cl)=N/OC[C@@H](O)CN2CCCCC2)c1`, “inactive”; with `CC(=O)C(C)O` (stereo not given), “inactive”.

Take `CCC(C(=O)OCCN1CCOC(c2ccccc2)C1C)c1ccccc1` (stereo not given): the compound was classed as inactive. On the same count and under the same terms, with `CCCC(=O)OCCC(C)CCC=C(C)C` (stereo not given) the entry was “inactive”; with `O=C1NC(c2ccccc2)(c2ccccc2)C(=O)N1COP(=O)(O)O`, “inactive”; with `c1ccc(-c2nn[nH]n2)cc1`, “inactive”. The same measure, in the same setting: to `CC(C)CCOC(=O)c1ccccc1` belongs “inactive”. Same read-out and setting: with `c1ccc(B(c2ccccc2)c2ccccc2)cc1` the entry was “inactive”.
